Compound activity deposited in PubChem BioAssay by several laboratories.
The list is not random: actives were taken first. Their share in the collection is about 3.1%.
EP2 antag = blocks the human prostaglandin E2 receptor EP2; P43116; inhibition, % at 25 µM; AID 1422; 260,000 compounds, 0.52% hits; C6 glioma cells expressing human EP2, cAMP TR-FRET; cells stimulated with saturating PGE2;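 active means percent inhibition above 40 after rounding to a whole number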;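 further: rat C6 glioma host cells with rolipram phosphodiesterase inhibitor present; the protocol text gives 20 µM as final concentration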
Target sequence (P43116 whole entry, looked up): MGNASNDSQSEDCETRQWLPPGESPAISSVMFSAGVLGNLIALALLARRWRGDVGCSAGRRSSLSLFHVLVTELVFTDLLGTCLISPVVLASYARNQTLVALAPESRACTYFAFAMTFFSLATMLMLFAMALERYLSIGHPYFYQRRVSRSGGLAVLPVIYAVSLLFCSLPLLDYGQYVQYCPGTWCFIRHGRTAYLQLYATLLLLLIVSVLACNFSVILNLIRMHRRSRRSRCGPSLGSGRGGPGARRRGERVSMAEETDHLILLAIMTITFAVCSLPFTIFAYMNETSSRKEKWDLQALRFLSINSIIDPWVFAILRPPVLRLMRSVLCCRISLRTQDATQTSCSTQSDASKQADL
S1P3 antag = blocks the human S1P3 receptor; CHO S1P3 NFAT-BLA reporter, FRET fluorescence, antagonist mode; 170,000 compounds, 0.27% hits; inhibition, % at 4.98 µM; AID 485;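 active means inhibition above the plate cutoff, the mean inhibition of test wells on that plate plus 3 SD, cut at about 28% in these data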;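 further: cells challenged with S1P at its EC80 of 0.8 µM; blue over green emission ratio from cleaved BLA substrate after 4 h stimulation; 0% = S1P-stimulated wells and 100% = unstimulated DMSO-only wells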
Target sequence (Q99500 whole entry, looked up): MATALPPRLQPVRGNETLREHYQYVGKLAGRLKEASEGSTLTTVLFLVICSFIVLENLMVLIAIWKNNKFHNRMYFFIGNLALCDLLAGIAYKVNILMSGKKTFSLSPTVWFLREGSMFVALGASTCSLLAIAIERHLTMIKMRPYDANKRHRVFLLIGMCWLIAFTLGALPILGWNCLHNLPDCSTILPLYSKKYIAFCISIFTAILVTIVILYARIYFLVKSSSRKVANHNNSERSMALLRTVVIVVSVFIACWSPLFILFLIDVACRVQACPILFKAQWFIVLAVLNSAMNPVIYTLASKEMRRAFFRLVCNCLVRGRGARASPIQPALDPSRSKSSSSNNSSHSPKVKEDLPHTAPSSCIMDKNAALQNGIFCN
Cl transport mod = modulates chloride dependent transport by human KCC2 | Q9H2X9 | KCC2 cells, thallium flux FluoZin-2 fluorescence | B-score of Tl+ flux slope (higher = more flux/activation; lower = inhibition) at 10 µM | 190,000 compounds, 2.2% hits | AID 1456;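 active means thallium flux slope and its plate-corrected score both differing from the plate sample mean at a set confidence after two filtering rounds, in either direction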;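 further: slope of fluorescence scaled to starting intensity during 10 to 20 s after thallium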
EP2 mod = modulators of human EP2 prostaglandin E2 receptor; P43116; EP2-expressing cells, cAMP HTRF FRET, PGE2 co-stimulation; induction, % at 25 µM; 260,000 compounds, 0.83% hits; AID 940;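 active means compounds whose cAMP rise, as percent of the full-agonist control response, exceeds 60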;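 further: rat C6 glioma line stably carrying human EP2 under a CMV promoter; the protocol text gives 20 µM as final concentration; 100% = response of wells given 1 µM PGE2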
KCC2 secondary = confirmation of human KCC2 transport modulators. shares compounds with Cl transport mod. HEK293-KCC2, thallium flux, FluoZin2 fluorescence; active compounds read high. normalised thallium flux (F/F0 slope) at 10 µM. 3,700 compounds, 15% hits;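 active means thallium flux slope above the same plate's solvent-only control mean plus 3 SD; inconclusive means the two replicate wells disagree; inactive means no significant difference from solvent-only control wells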
KCC2 bumet counter = thallium flux persisting under bumetanide in KCC2 cells, counter-screen secondary assay | shares compounds with Cl transport mod | HEK293-KCC2 + bumetanide/ouabain, thallium flux FluoZin2; active compounds read high | normalized thallium flux at 10 µM | 3,700 compounds, 49% hits;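 active means thallium entry rate above the same plate's blocked-transporter control wells by more than 3 SD; inconclusive means the two repeat wells disagree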;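 further: raw slope of fluorescence over initial fluorescence between 10 and 20 s after thallium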
KCC2 sec2 = confirmation of human KCC2 transport modulators. shares compounds with Cl transport mod. HEK293-KCC2, thallium flux FluoZin2 fluorescence; actives lie on both sides; F/F0 rise rate, 10–20 s post-thallium. normalized thallium flux at 10 µM. 3,700 compounds, 23% hits;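 active means thallium flux slope more than 3 SD above or below the plate's solvent-only control mean, mostly below; inconclusive means the two repeat wells disagreed; inactive means no significant shift from solvent-only controls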;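 further: raw slope with 0.1% DMSO as baseline and bumetanide as block control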
HEK293 Tl flux = acts in parental HEK cells, KCC2 counter-screen. shares compounds with Cl transport mod. HEK293 parental cells, thallium flux FluoZin2, ouabain; baseline-ratio fluorescence slope, 10–20 s after thallium. thallium flux rate (normalised fluorescence) at 10 µM. 3,700 compounds, 46% hits. AID 1716;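 active means thallium flux rate significantly above the same plate's solvent-only control wells, beyond their mean plus 3 SD; inconclusive means the two replicate wells gave conflicting results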
KCC2 ouabain = KCC2 (human) modulation, ouabain retest; shares compounds with Cl transport mod; HEK293-KCC2, thallium flux FluoZin2 fluorescence; bidirectional: low = inhibitor, high = activator; raw Tl+ flux slope (below DMSO = inhibition, above = activation) at 10 µM; 3,700 compounds, 48% hits; AID 1717;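 active means thallium flux slope beyond 3 SD from same-plate DMSO control mean in most replicates, usually higher, sometimes lower; inconclusive means repeat tests gave conflicting results; inactive means no significant difference from controls in most replicates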;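 further: slope of initial-normalized fluorescence between seconds 10 and 20 after thallium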
HEK counter2 = parental HEK flux effect, counter-screen 2. AID 1718. shares compounds with Cl transport mod. HEK293 parental, thallium flux FluoZin-2 fluorescence slope. 3,700 compounds, 33% hits. thallium flux slope at 10 µM;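 active means thallium flux slope above the same plate's solvent-control mean plus 3 SD in both duplicate wells; inconclusive means duplicate wells that disagreed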;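 further: run without ouabain in cells lacking the KCC2 cotransporter; slope of fluorescence scaled to its starting value between 10 and 20 s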
* marks the source's active call; other numbers are inactive results; ? = inconclusive; / = no result given.

SMILES	EP2 antag	S1P3 antag	Cl transport mod	EP2 mod	KCC2 secondary	KCC2 bumet counter	KCC2 sec2	HEK293 Tl flux	KCC2 ouabain	HEK counter2
C=C(C)C1Cc2c(C)nn(-c3cc(C)c4ccccc4n3)c2C1 (configuration not stated)	/	/	-0.0791	/	/	/	/	/	/	/
Cc1sc2nc(SCC(=O)Nc3ccc4c(c3)OCO4)[nH]c(=O)c2c1C	13.5	/	/	-44.2	/	/	/	/	/	/
O=C(N/N=C/c1cccnc1)c1cccs1	6.2	-5.1	-3.67*	-9.8	0.00673	0.00491	0.0325	0.00748	0.019	0.0102
O=C(CN1CCC(C(=O)c2ccc3c(c2)OCCO3)CC1)Nc1ccccc1	10.9	/	/	-16.3	/	/	/	/	/	/
O=C(Cn1c(-c2cccs2)cc2cccnc21)NC1CC1	10.3	/	/	-14.3	/	/	/	/	/	/
CCc1nnc(NC(=O)CCN2C(=O)/C(=C/c3cccs3)SC2=S)s1	11.4	/	/	4.0	/	/	/	/	/	/
FC(F)(F)c1ccc(-c2noc(CN3CCCCC3CCN3CCOCC3)n2)cc1 (configuration not stated)	7.4	/	/	-32.5	/	/	/	/	/	/
O=C(NNC(=S)Nc1cccc(Cl)c1)c1ccccc1OC(F)F	5.5	-8.8	6.39*	-23.8	0.0104	0.0332*	0.0342	0.0168*	0.0355*	0.0124*
CN(C)CCCNCc1cc2c(C(C)(C)C)nn(-c3ccccc3)c2[nH]c1=O	6.3	/	/	-12.8	/	/	/	/	/	/
Cc1cc(N2CCN(C(=O)C3CCCO3)CC2)n2nc(-c3cccc(F)c3)cc2n1 (configuration not stated)	3.5	/	/	-10.4	/	/	/	/	/	/
CCCCC(c1nnnn1Cc1ccco1)N1CCN(c2nc3ccccc3s2)CC1 (configuration not stated)	14.4	16.0	-6.93*	2.0	0.00918	0.00634	?	0.00668	0.0152*	0.0106
Cc1ccc2nc3c(cc(C(=O)NCc4ccco4)c(=N)n3Cc3ccccc3)c(=O)n2c1	8.9	/	/	17.9	/	/	/	/	/	/
CCOc1ccc2nc3sc(C(N)=O)c(N)c3cc2c1	4.2	/	/	-32.7	/	/	/	/	/	/
O=S(=O)(NCc1csc(-c2cccs2)n1)c1ccc(Cl)cc1	12.0	-8.9	-5.12*	-8.7	?	?	0.019*	0.00502*	0.0102*	?
Cc1ccc(O)c(C(=O)CC(=O)c2cccc(F)c2)c1	20.4	-4.6	50.5*	-17.2	0.00585	0.0495*	0.0595*	0.0581*	0.0548*	0.0534*
CNc1ccc(/C=C(\CCC(=O)O)c2nc3ccccc3s2)cc1[N+](=O)[O-]	5.3	-1.6	-5.47*	-1.8	0.00944	0.00618	0.0248*	0.00834	0.0127*	0.0115
FC(F)(F)c1ccc(Cl)c(NC(=S)N/N=C/c2ccccc2Cl)c1	14.8	2.7	5.44*	-4.0	0.01	0.034*	0.0306	0.01*	?	0.00983
C[n+]1ccc(C(=O)Nc2ccccc2)cc1	13.8	/	/	6.5	/	/	/	/	/	/
CC(=S)/C=C1\Sc2ccccc2N1C	12.8	/	-0.7	-11.6	/	/	/	/	/	/
COc1ccccc1N1CCN(C(=S)NC(=O)/C=C/c2ccc(F)cc2)CC1	7.0	13.1	26.9*	-24.3	0.00554	0.0394*	0.0336	0.0155*	0.0315*	0.0181*
COc1ccc(Cl)cc1NC(=O)CC(C)=O	8.9	5.5	7.33*	-5.0	?	?	0.0335	0.00812	0.0228	0.0107
Cc1ccc2nc(-c3ccc(Br)o3)oc(=O)c2c1	23.8	/	-0.268	-10.8	/	/	/	/	/	/
COc1ccc(NC(=S)NNC(=O)COc2ccc(Cl)cc2Cl)cc1	4.4	4.3	3.72	-11.0	/	/	/	/	/	/
O=C(COc1ccc2ccccc2c1)NNC(=O)c1ccc([N+](=O)[O-])cc1	8.6	-26.8	-2.79	-12.9	/	/	/	/	/	/
Cc1cc(CN(C)C(=O)c2cc(COc3ccc(F)cc3Cl)on2)n[nH]1	16.8	-20.6	-4.7*	-100.1	0.00605*	?	?	0.00832	0.0241	0.0107
SMILES	EP2 antag	S1P3 antag	Cl transport mod	EP2 mod	KCC2 secondary	KCC2 bumet counter	KCC2 sec2	HEK293 Tl flux	KCC2 ouabain	HEK counter2
COc1ccc(S(=O)(=O)N2CCC(C(=O)c3ccc(F)cc3)CC2)cc1	11.0	/	/	-73.8	/	/	/	/	/	/
OCCN1CCN(CCCN2c3ccccc3Sc3ccc(Cl)cc32)CC1	17.2	7.2	0.172	-37.2	/	/	/	/	/	/
CCCn1ncc(C)c1NC(=O)Cn1c(=O)n(Cc2cccs2)c2ncccc21	/	/	/	-2.2	/	/	/	/	/	/
O=C(Cc1ccccc1)Nc1nc2ccccc2s1	6.0	/	-0.543	3.2	/	/	/	/	/	/
O=C(CCc1ccccc1)c1c(O)cc(O)cc1O	9.2	/	-1.43*	24.5	0.00545	0.00511	0.025*	0.00809	?	0.0109
COc1ccc(CNC(=O)c2csc(Cc3ccc(Cl)cc3)n2)cc1	/	/	/	-1.0	0.00594	?	0.0249*	?	0.0152*	0.00964
COc1ccc(-n2nnc3c(=O)n(CC(=O)N4CCCc5ccccc54)cnc32)cc1	11.3	27.4	-1.12	/	/	/	/	/	/	/
CC(C)c1ccc(OCC(=O)NNC(=O)c2cnccn2)cc1	8.7	-9.4	5.71*	31.1	0.00764	0.0109*	0.0333	0.0118*	0.0241*	0.0154*
O=C(NCC1CCCN(C(=O)c2cscn2)C1)c1ccc(-c2ccccc2)cc1 (configuration not stated)	4.8	2.5	-5.28*	-88.9	0.00533	0.0045	0.0207*	?	0.0122*	0.0106
CCCC(C)NC(=O)Cc1ccc(Br)cc1 (configuration not stated)	5.2	3.3	0.0274	-5.8	/	/	/	/	/	/
Cc1ccc2c(Cl)cc(Cl)c(OCC(=O)NC3CCS(=O)(=O)C3)c2n1 (configuration not stated)	3.7	-10.2	10.5*	10.3	0.0178	0.019*	0.0304	0.0158*	0.0223*	0.0155*
Cc1nc2ccccc2nc1N1CCCC1	3.8	-6.6	-0.102	-1.5	/	/	/	/	/	/
CC1CCCCC1NC(=O)CSc1ncnc2sc3c(c12)CCC3 (configuration not stated)	14.1	/	/	3.0	/	/	/	/	/	/
CC(=O)Nc1ccc(-n2nnnc2SCC(=O)c2ccc(C)cc2C)cc1	9.6	/	/	-81.8	/	/	/	/	/	/
CC(C)NC(=S)NC(=O)c1ccc(-c2ccccc2)cc1	16.1	-2.7	-1.33	-3.2	/	/	/	/	/	/
CCOc1ccc(NC(=O)C2CC(=O)N(c3ccccc3C)C2)cc1 (configuration not stated)	7.4	/	/	-17.5	/	/	/	/	/	/
CCOc1ccc(NC(=O)CSc2nc3ccccc3c(=O)n2-c2cccc(C)c2)cc1	6.8	/	/	-11.1	/	/	/	/	/	/
